From ChEMBL document CHEMBL3433997, “St. Jude Leishmania screening dataset” (2016)

Biological target: Solute carrier family 2, facilitated glucose transporter member 1 (Homo sapiens) (UniProt P11166)
Assay: ST_JUDE_LEISH: Cytotoxicity at 2uM final concentration against transgenic Leishmania Mexicana promastigotes LmGLUT1 that are glucose transport deficient and complemented with the human glucose transporter GLUT1. Activity is measured by DNA content using SYBR green in vitro
Format: functional

Chain of Solute carrier family 2, facilitated glucose transporter member 1 (Homo sapiens) (P11166 whole entry): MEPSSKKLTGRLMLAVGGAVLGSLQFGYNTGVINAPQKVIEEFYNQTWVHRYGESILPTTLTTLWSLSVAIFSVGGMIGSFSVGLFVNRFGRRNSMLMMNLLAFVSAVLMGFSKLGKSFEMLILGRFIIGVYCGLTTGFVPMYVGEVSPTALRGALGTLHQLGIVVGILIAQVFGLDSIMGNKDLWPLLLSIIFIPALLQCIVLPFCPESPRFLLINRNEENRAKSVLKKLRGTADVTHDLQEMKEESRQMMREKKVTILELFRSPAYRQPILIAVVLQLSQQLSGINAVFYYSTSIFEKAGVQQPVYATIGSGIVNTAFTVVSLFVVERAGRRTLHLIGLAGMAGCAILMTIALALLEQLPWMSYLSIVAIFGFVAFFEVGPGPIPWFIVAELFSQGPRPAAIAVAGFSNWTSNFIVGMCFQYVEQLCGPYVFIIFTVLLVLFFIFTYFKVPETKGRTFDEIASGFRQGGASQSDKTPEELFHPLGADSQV

| SMILES | inhibition |
| --- | --- |
| Cc1cc(NC(=O)c2cccs2)ccc1OC1CCN(Cc2ccc(C#N)cc2)CC1 | -0.77% |
| Oc1cccc(CNCCCN(Cc2ccccc2)c2ccccc2)c1 | 1.74% |
| C=CCCCNCC(NCCCNc1cc(=O)c2ccccc2[nH]1)c1cc(Br)cc(Br)c1 (stereo not given) | -2.22% |
| Fc1ccc2[nH]c(-c3cccc(-c4cccc(CNCC5CCCO5)c4)c3)nc2c1 (stereo not given) | -0.33% |
| CCC1N=C(N)N=C(N)N1OCc1ccc(Cl)c(Cl)c1 (stereo not given) | -0.58% |
| COc1ccc(Nc2nc(NN=Cc3cc(Br)c(O)cc3O)nc(Nc3ccc([N+](=O)[O-])cc3)n2)cc1 | 0.58% |
| CC(C)CNCc1cccc(-c2cccc(CNC3CCN(Cc4ccccc4)CC3)c2)c1 | 1.93% |
| COc1ccc2c(-c3ccccc3)noc2c1 | 0.37% |
| CCCCCn1c(Sc2ccc(C#N)c([N+](=O)[O-])c2)nnc1-c1cccc(Cl)c1 | 5.58% |
| Nc1ccc(-c2cnc3[nH]cc(-c4ccc(C(=O)O)cc4)c3c2)cn1 | -0.33% |
| NC(=O)c1cccc(C(=O)Nc2ccc(-c3cccc(-c4nc5cc(F)ccc5[nH]4)c3)cc2)c1 | 0.18% |
| Fc1ccc(Nc2ccnc3cc(-c4ccc(CN5CCOCC5)o4)ccc23)c(Cl)c1 | 9.15% |
| Cc1cc(CN2CCC(C(=O)Nc3ccc(-c4nc5ccccc5[nH]4)cc3)CC2)oc1C | 13.2% |
| Fc1ccc2[nH]c(-c3cccc(-c4cccc(CNCc5cnn(-c6ccccc6)n5)c4)c3)nc2c1 | 6.56% |
| Cc1cc(N)c2cc(NC(=O)c3ccc4ccccc4c3)ccc2n1 | 3.68% |
| COc1ccc2nccc(N3CCC(CCNCc4ccc5c(n4)NC(=O)CO5)CC3)c2n1 | 0.66% |
| CCOC(=O)c1sc(C(C)Nc2ccccc2)nc1-c1ccccc1 (stereo not given) | 0.89% |
| CCN(CC)CCN(Cc1ccc(-c2ccc(C(F)(F)F)cc2)cc1)C(=O)Cn1c(CCc2c(F)cc(F)cc2F)nc(=O)c2ccccc21 | -0.61% |
| COc1ccc(-c2ccc3c(-c4ccc(F)cc4)cnc(N)c3c2)cn1 | -1.25% |
| O=C(Cc1cccc(Cl)c1)Nc1cccc(-c2c[nH]c3nc(Nc4cccc(O)c4)ncc23)c1 | 0.33% |
| Cc1ccccc1C1CCN(C2CCC(NC(=O)/C=C/c3cccc(F)c3)CC2)CC1 (stereo not given) | 6.96% |
| O=C(Nc1ccncc1)Nc1ccc2c(c1)CCN(C1CCC1)CC2 | 3.98% |
| CC(C)NCc1ccc(-c2ccc(CN3CCCC(c4ccccc4)C3)cc2)c(C(=O)NCC2CCCCC2)c1 (stereo not given) | -0.28% |
| CCC(=O)N1CCc2cc(Br)cc(S(=O)(=O)N3CC(C)CC(C)C3)c21 (stereo not given) | 5.05% |
| c1ccn2c(Sc3ncnc4sccc34)ncc2c1 | -0.89% |

Biological target: Hexose transporter 1 (Plasmodium falciparum) (UniProt O97467)
Assay: ST_JUDE_LEISH: Cytotoxicity at 2uM final concentration against transgenic Leishmania Mexicana promastigotes LmPfHT that are glucose transport deficient and complemented with the Plasmodium falciparum hexose transporter. Activity is measured by DNA content using SYBR green in vitro
Format: functional

| SMILES | inhibition |
| --- | --- |
| NC1CCCN(Cc2ccc(-c3cccc(-c4nc5cc(F)ccc5[nH]4)c3)cc2)C1 (stereo not given) | 0.23% |
| c1cc(CNCC2CCCO2)cc(-c2ccc(-c3nc4ccccc4[nH]3)s2)c1 (stereo not given) | -3.37% |
| O=C(Nc1cccc(C(F)(F)F)c1)c1cccc2nc(C(F)(F)F)[nH]c12 | 24.2% |
| COc1ccc(S(=O)(=O)NCCC2CCN(CCCCCNC(=O)C=Cc3ccc(Cl)c(Cl)c3)CC2)cc1 | 2.12% |
| OC(CNc1ccnc(Nc2ccc(Cl)cc2)n1)c1cccc(C(F)(F)F)c1 (stereo not given) | 2.79% |
| CO/C(=C\C=C\c1cc2cc(Cl)c(Cl)cc2[nH]1)C(=O)NCCCN1CCN(c2cccc(CCO)c2)CC1 | 1.35% |
| O=C(NCC1CCN(Cc2ccc(F)cc2)C1)c1cc(-c2cccc(C(F)(F)F)c2)cs1 (stereo not given) | -1.16% |
| CCCCCCCN1CC[C@@H](CCCc2ccnc3ccc(OCC4CCCNC4)cc23)[C@@H](CC)C1 (stereo not given in full) | 3.17% |
| COc1ccc2nccc([C@@H](O)CN3CCC(NCc4cc5cc(OC(F)(F)F)ccc5[nH]4)CC3)c2c1 | 10.4% |
| CNCCNCc1ccc(-c2ccc(-c3nc4ccccc4[nH]3)s2)cc1 | 4.5% |
| O=C(NCCN1CCCCC1)c1cccc(Nc2nccc(Nc3ccc(Oc4ccccc4)cc3)n2)c1 | -0.85% |
| CCn1c(SCc2ccccc2)nc2c1c(=O)[nH]c(=O)n2C | -0.05% |
| CCc1nn2c(Nc3ccncc3)cc(C)nc2c1-c1ccccc1 | 3.33% |
| CCOc1c(CNCCCNc2cc(=O)c3ccccc3[nH]2)cc(I)cc1C(C)(C)C | 1.18% |
| COC(=O)c1ccc(NC(=O)Nc2cccc(CCNCc3ccccc3)c2)cc1 | -0.8% |
| Cc1cc(NC(=O)c2cccs2)ccc1OC1CCN(Cc2ccc(C#N)cc2)CC1 | 1.49% |
| Oc1cccc(CNCCCN(Cc2ccccc2)c2ccccc2)c1 | -0.63% |
| C=CCCCNCC(NCCCNc1cc(=O)c2ccccc2[nH]1)c1cc(Br)cc(Br)c1 (stereo not given) | -0.98% |
| Fc1ccc2[nH]c(-c3cccc(-c4cccc(CNCC5CCCO5)c4)c3)nc2c1 (stereo not given) | -0.14% |
| CCC1N=C(N)N=C(N)N1OCc1ccc(Cl)c(Cl)c1 (stereo not given) | 0.09% |

| SMILES | inhibition |
| --- | --- |
| COc1ccc(Nc2nc(NN=Cc3cc(Br)c(O)cc3O)nc(Nc3ccc([N+](=O)[O-])cc3)n2)cc1 | 0.96% |
| CC(C)CNCc1cccc(-c2cccc(CNC3CCN(Cc4ccccc4)CC3)c2)c1 | 2.58% |
| COc1ccc2c(-c3ccccc3)noc2c1 | 0.1% |
| CCCCCn1c(Sc2ccc(C#N)c([N+](=O)[O-])c2)nnc1-c1cccc(Cl)c1 | 6.17% |
| Nc1ccc(-c2cnc3[nH]cc(-c4ccc(C(=O)O)cc4)c3c2)cn1 | 0.34% |
| NC(=O)c1cccc(C(=O)Nc2ccc(-c3cccc(-c4nc5cc(F)ccc5[nH]4)c3)cc2)c1 | 0.01% |
| Fc1ccc(Nc2ccnc3cc(-c4ccc(CN5CCOCC5)o4)ccc23)c(Cl)c1 | 8.02% |
| Cc1cc(CN2CCC(C(=O)Nc3ccc(-c4nc5ccccc5[nH]4)cc3)CC2)oc1C | 16% |
| Fc1ccc2[nH]c(-c3cccc(-c4cccc(CNCc5cnn(-c6ccccc6)n5)c4)c3)nc2c1 | 8.75% |
| Cc1cc(N)c2cc(NC(=O)c3ccc4ccccc4c3)ccc2n1 | 4.64% |
| COc1ccc2nccc(N3CCC(CCNCc4ccc5c(n4)NC(=O)CO5)CC3)c2n1 | 0.67% |
| CCOC(=O)c1sc(C(C)Nc2ccccc2)nc1-c1ccccc1 (stereo not given) | -0.3% |
| CCN(CC)CCN(Cc1ccc(-c2ccc(C(F)(F)F)cc2)cc1)C(=O)Cn1c(CCc2c(F)cc(F)cc2F)nc(=O)c2ccccc21 | 0.48% |
| COc1ccc(-c2ccc3c(-c4ccc(F)cc4)cnc(N)c3c2)cn1 | -1.33% |
| O=C(Cc1cccc(Cl)c1)Nc1cccc(-c2c[nH]c3nc(Nc4cccc(O)c4)ncc23)c1 | 0.22% |
| Cc1ccccc1C1CCN(C2CCC(NC(=O)/C=C/c3cccc(F)c3)CC2)CC1 (stereo not given) | 8.22% |
| O=C(Nc1ccncc1)Nc1ccc2c(c1)CCN(C1CCC1)CC2 | 3.34% |
| CC(C)NCc1ccc(-c2ccc(CN3CCCC(c4ccccc4)C3)cc2)c(C(=O)NCC2CCCCC2)c1 (stereo not given) | -0.36% |
| CCC(=O)N1CCc2cc(Br)cc(S(=O)(=O)N3CC(C)CC(C)C3)c21 (stereo not given) | 3.54% |
| c1ccn2c(Sc3ncnc4sccc34)ncc2c1 | -1.87% |
